# Measured values: PubChem BioAssay (Tox21)
# Results filed as inconclusive are left out. Active and inactive are the calls of the source. Calls follow the shape of the dose curve; as a rule, active = well fitted curve in the direction sought with a large enough effect in the repeat runs; inconclusive = weak or mixed curves; inactive = no such curve, though single readings can be large; an effect the other way counts as inactive or inconclusive.
# Target: Cytochrome P450 1A2 (Homo sapiens) (UniProt P05177)
# Sequence (P05177 whole entry, looked up): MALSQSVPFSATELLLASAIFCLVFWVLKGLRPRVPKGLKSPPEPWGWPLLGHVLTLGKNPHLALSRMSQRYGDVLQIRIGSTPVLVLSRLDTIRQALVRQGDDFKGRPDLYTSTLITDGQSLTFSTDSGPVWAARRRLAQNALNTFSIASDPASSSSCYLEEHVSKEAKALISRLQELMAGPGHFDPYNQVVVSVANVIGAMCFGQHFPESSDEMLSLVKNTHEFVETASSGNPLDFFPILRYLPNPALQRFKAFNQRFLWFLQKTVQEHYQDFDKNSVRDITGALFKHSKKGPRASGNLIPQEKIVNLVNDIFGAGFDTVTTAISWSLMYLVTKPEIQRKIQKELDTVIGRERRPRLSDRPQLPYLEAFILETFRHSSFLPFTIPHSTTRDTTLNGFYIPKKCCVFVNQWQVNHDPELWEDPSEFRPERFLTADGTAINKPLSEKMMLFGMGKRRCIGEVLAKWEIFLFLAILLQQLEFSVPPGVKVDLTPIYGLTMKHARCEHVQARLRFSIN
# Assay: Cytochrome P450 Family 1 Subfamily A Member 2 (CYP1A2) small molecule antagonists: luciferase reporter qHTS assay (AID 1671199); also: potency is read from the fitted curve at half-maximal effect
# Conditions: P450-Glo CYP1A2 enzyme, luciferin luminescence, 1 h; series mostly up to 53 µM; activity change, negative = inhibition: at the top concentration
# Summary of the method: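 Compounds were incubated with CYP1A2 and a luminogenic proluciferin substrate for 10 min at room temperature before the reaction was started with NADPH regeneration solution. After 1 h, detection reagent was added and light output, proportional to CYP activity, was recorded.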
# % is scaled to controls: 0 for no effect and ±100 for the full control effect.
# Also: nearly all actives have a fitted effect of over 50% in size.
Structure (SMILES),Potency,"activity change, negative = inhibition"
Cc1ccccc1N=O,41 µM (active),–
CCCCCOC(=O)CCC,–,-16.5% [at 115 µM] (inactive)
Oc1ccccc1-c1nnco1,30.9 µM (active),–
CCOCCOC(=O)/C=C/c1ccc(OC)cc1,7.76 µM (active),–
Cc1ccc(S(=O)(=O)O)c(C)c1,–,-10.4% [at 115 µM] (inactive)
O=C(OCc1ccccc1)C(=O)OCc1ccccc1,–,-12.1% [at 115 µM] (inactive)
CC(C)N(c1ccccc1)C(C)C,–,-27.7% [at 115 µM] (inactive)
CN(C)C(=O)CNC(=O)Cc1ccccc1,–,13.3% (inactive)
CCC(C)(CCC(C)C)C(=O)O (stereo unspecified),–,-18.9% [at 115 µM] (inactive)
CCOC(=O)[C@H](CCc1ccccc1)N[C@@H](C)C(=O)N1C(=O)N(C)C[C@H]1C(=O)O,–,14.4% (inactive)
O=C1CC(c2ccc(Cl)cc2)CC(=O)N1,27.5 µM (active),–
C[C@H](CCC(=O)O)[C@H]1CC[C@H]2[C@@H]3C(=O)C[C@@H]4CC(=O)CC[C@]4(C)[C@H]3CC(=O)[C@]12C,–,11.7% (inactive)
CC1=CCC(C(C)C)=CC1,–,-7.04% [at 115 µM] (inactive)
CC(=O)Nc1ccc(S(=O)(=O)Nc2ccc([N+](=O)[O-])cc2)cc1,–,-6.69% (inactive)
CC(=O)NCCCCCC(=O)O,–,12.4% (inactive)
COc1cc(N)ccc1C,4.98 µM (active),–
CC(S)C(=O)NCC(=O)O (stereo unspecified),–,3.02% (inactive)
Cc1ccc2ccc(Cl)cc2n1,15.5 µM (active),–
CC(C)(C)NC(N)=O,17.8 µM (active),–

Structure (SMILES),Potency,"activity change, negative = inhibition"
O=C(O)Cc1ccc(Cl)cc1Cl,–,-17.2% [at 115 µM] (inactive)
O=C(O)c1ccc(Cl)cc1Cl,–,-25.7% [at 115 µM] (inactive)
COP(=O)(OC)OC(c1ccc(Cl)cc1)P(=O)(OC)OC (stereo unspecified),–,-1.09% (inactive)
CCCOC(OCCC)OCCC,–,-18% [at 115 µM] (inactive)
CC(CO)c1ccccc1 (stereo unspecified),–,-18.5% [at 115 µM] (inactive)
CCCCNC1CC(C)(C)NC(C)(C)C1,–,-16% [at 115 µM] (inactive)
NS(=O)(=O)c1ccc(NC(=O)CCC(=O)O)cc1,–,-3.46% (inactive)
CC/C=C\CC1=C(C)CCC1=O,31.7 µM (active),–
OCCC(F)(F)C(F)(F)C(F)(F)C(F)(F)C(F)(F)C(F)(F)C(F)(F)C(F)(F)F,–,-1.01% [at 115 µM] (inactive)
CCCCCCOC(=O)CC,–,-8.31% [at 115 µM] (inactive)
BrCc1cccc(Oc2ccccc2)c1,39.9 µM (active),–
COc1cc(C(=S)N2CCOCC2)cc(OC)c1OC,–,-1.64% (inactive)
CN(C)c1ccc(C=O)cc1,35.6 µM (active),–
COC(=O)c1ccccc1C(=O)c1ccc(OCCN2CCCCC2)cc1,–,-2.97% (inactive)
CC(=O)c1sc(C)nc1C,–,-13.3% [at 115 µM] (inactive)
COc1ccc(C2CNC(=O)C2)cc1OC1CCCC1 (stereo unspecified),13.8 µM (active),–
CCOc1cc(NC(C)=O)ccc1C(=O)OC,5.49 µM (active),–
CCCCCCCCSCC,–,-25.2% [at 115 µM] (inactive)

# Target: Voltage-gated inwardly rectifying potassium channel KCNH2 (Homo sapiens) (UniProt Q12809)
# Sequence (Q12809 whole entry, looked up): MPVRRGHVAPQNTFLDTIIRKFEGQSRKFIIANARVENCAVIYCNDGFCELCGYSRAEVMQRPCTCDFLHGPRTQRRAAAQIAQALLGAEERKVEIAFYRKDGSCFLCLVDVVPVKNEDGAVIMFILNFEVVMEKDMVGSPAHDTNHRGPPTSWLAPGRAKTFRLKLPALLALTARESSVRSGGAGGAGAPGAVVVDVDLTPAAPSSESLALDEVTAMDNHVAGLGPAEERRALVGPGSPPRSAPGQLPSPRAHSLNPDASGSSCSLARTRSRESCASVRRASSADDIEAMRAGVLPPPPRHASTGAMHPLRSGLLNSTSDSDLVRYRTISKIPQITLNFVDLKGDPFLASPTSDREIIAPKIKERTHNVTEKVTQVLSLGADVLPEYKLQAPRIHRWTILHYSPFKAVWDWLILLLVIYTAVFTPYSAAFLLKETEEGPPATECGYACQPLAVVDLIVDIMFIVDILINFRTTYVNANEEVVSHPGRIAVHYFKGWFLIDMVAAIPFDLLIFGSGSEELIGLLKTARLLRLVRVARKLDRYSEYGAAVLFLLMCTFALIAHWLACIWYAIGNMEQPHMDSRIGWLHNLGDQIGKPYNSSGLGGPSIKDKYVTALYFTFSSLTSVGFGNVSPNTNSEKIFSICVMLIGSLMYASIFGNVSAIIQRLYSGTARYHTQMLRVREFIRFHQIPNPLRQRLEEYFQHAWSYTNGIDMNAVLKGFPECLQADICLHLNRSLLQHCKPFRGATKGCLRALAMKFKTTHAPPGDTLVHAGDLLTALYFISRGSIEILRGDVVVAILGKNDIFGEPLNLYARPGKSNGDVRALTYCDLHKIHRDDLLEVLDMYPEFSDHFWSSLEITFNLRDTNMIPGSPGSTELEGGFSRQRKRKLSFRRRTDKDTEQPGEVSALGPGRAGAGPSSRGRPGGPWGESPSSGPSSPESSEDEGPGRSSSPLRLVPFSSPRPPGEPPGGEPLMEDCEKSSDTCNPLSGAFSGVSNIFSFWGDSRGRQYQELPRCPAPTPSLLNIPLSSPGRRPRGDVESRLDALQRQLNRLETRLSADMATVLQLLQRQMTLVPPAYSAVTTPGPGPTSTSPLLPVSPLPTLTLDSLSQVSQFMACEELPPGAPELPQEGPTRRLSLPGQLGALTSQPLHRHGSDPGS
# Assay: Human Ether-a-go-go-Related Gene (hERG) channel small molecule antagonists: fluorescence cell-based qHTS assay (AID 1671200);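 also: hERG-expressing U2OS cells given a thallium stimulus after FluxOR II dye loading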
# Conditions: hERG-U2OS cells, FluxOR thallium flux fluorescence; series mostly up to 76.8 µM; activity change, negative = inhibition: at the top concentration
# Summary of the method: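 Thallium served as the potassium surrogate; its influx into dye-loaded U2OS cells carrying the channel was measured by fluorescence over 2 min.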
row,Structure (SMILES),"activity change, negative = inhibition"
1,Cc1ccccc1N=O,-1.19% (inactive)
2,CCCCCOC(=O)CCC,4.53% (inactive)
3,Oc1ccccc1-c1nnco1,3.12% [at 35.3 µM] (inactive)
4,CCOCCOC(=O)/C=C/c1ccc(OC)cc1,2.46% [at 35.3 µM] (inactive)
5,Cc1ccc(S(=O)(=O)O)c(C)c1,-0.543% (inactive)
6,O=C(OCc1ccccc1)C(=O)OCc1ccccc1,-0.996% (inactive)
7,CC(C)N(c1ccccc1)C(C)C,1.23% (inactive)
8,CN(C)C(=O)CNC(=O)Cc1ccccc1,-2.07% [at 35.3 µM] (inactive)
9,CCC(C)(CCC(C)C)C(=O)O (stereo unspecified),-4.43% (inactive)
10,CCOC(=O)[C@H](CCc1ccccc1)N[C@@H](C)C(=O)N1C(=O)N(C)C[C@H]1C(=O)O,14.7% [at 35.3 µM] (inactive)
11,O=C1CC(c2ccc(Cl)cc2)CC(=O)N1,5.24% [at 35.3 µM] (inactive)
12,C[C@H](CCC(=O)O)[C@H]1CC[C@H]2[C@@H]3C(=O)C[C@@H]4CC(=O)CC[C@]4(C)[C@H]3CC(=O)[C@]12C,4.98% [at 35.3 µM] (inactive)
13,CC1=CCC(C(C)C)=CC1,-3.45% (inactive)
14,CC(=O)Nc1ccc(S(=O)(=O)Nc2ccc([N+](=O)[O-])cc2)cc1,-1.75% [at 35.3 µM] (inactive)
15,CC(=O)NCCCCCC(=O)O,-9.42% [at 35.3 µM] (inactive)
16,COc1cc(N)ccc1C,2.47% (inactive)
17,CC(S)C(=O)NCC(=O)O (stereo unspecified),5.38% [at 35.3 µM] (inactive)
18,Cc1ccc2ccc(Cl)cc2n1,0.331% [at 35.3 µM] (inactive)
19,CC(C)(C)NC(N)=O,7.27% (inactive)

row,Structure (SMILES),"activity change, negative = inhibition"
1,O=C(O)Cc1ccc(Cl)cc1Cl,0.841% (inactive)
2,O=C(O)c1ccc(Cl)cc1Cl,-1.53% (inactive)
3,COP(=O)(OC)OC(c1ccc(Cl)cc1)P(=O)(OC)OC (stereo unspecified),-1.64% [at 35.3 µM] (inactive)
4,CCCOC(OCCC)OCCC,2.29% (inactive)
5,CC(CO)c1ccccc1 (stereo unspecified),29.9% (inactive)
6,CCCCNC1CC(C)(C)NC(C)(C)C1,-10.4% (inactive)
7,NS(=O)(=O)c1ccc(NC(=O)CCC(=O)O)cc1,2.9% [at 35.3 µM] (inactive)
8,CC/C=C\CC1=C(C)CCC1=O,4.32% (inactive)
9,OCCC(F)(F)C(F)(F)C(F)(F)C(F)(F)C(F)(F)C(F)(F)C(F)(F)C(F)(F)F,0.0785% (inactive)
10,CCCCCCOC(=O)CC,3.72% (inactive)
11,BrCc1cccc(Oc2ccccc2)c1,3.26% (inactive)
12,COc1cc(C(=S)N2CCOCC2)cc(OC)c1OC,3.28% [at 35.3 µM] (inactive)
13,CN(C)c1ccc(C=O)cc1,1.83% (inactive)
14,COC(=O)c1ccccc1C(=O)c1ccc(OCCN2CCCCC2)cc1,1.15% [at 35.3 µM] (inactive)
15,CC(=O)c1sc(C)nc1C,-2.34% (inactive)
16,COc1ccc(C2CNC(=O)C2)cc1OC1CCCC1 (stereo unspecified),-0.531% [at 35.3 µM] (inactive)
17,CCOc1cc(NC(C)=O)ccc1C(=O)OC,0.0521% [at 35.3 µM] (inactive)
18,CCCCCCCCSCC,0.531% (inactive)

# Target: Cytochrome P450 3A4 (Homo sapiens) (UniProt P08684)
# Sequence (P08684 whole entry, looked up): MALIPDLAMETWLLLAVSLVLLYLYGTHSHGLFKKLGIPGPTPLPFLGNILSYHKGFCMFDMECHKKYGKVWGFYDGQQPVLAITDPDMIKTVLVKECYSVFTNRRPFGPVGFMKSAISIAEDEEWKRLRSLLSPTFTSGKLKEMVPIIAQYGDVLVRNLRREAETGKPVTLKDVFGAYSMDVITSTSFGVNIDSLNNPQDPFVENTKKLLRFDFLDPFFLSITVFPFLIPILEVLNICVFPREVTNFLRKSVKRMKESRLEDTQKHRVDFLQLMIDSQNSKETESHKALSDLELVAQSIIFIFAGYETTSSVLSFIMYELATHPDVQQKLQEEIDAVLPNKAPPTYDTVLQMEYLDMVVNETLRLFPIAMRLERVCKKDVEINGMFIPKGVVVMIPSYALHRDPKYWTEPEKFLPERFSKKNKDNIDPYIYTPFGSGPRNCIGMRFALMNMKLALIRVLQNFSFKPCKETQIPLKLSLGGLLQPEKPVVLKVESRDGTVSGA
# Assay: Cytochrome P450 Family 3 Subfamily A Member 4 (CYP3A4) small molecule antagonists: luciferase reporter qHTS assay (AID 1671201); also: potency is read from the fitted curve at half-maximal effect
# Conditions: P450-Glo CYP3A4 enzyme, luciferin luminescence, 1 h; series mostly up to 115 µM; activity change, negative = inhibition: at the top concentration
# Summary of the method: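 Relative luminescence units after 20 min with luciferin detection reagent served as read-out. Beforehand, CYP3A4 turned over a proluciferin substrate for 1 h at room temperature with NADPH regeneration, following 10 min compound preincubation.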
Structure (SMILES),Potency,"activity change, negative = inhibition"
Cc1ccccc1N=O,36.5 µM (active),–
CCCCCOC(=O)CCC,–,0.458% (inactive)
Oc1ccccc1-c1nnco1,–,7.7% [at 52.9 µM] (inactive)
CCOCCOC(=O)/C=C/c1ccc(OC)cc1,–,33.9% [at 52.9 µM] (inactive)
Cc1ccc(S(=O)(=O)O)c(C)c1,–,34.9% (inactive)
O=C(OCc1ccccc1)C(=O)OCc1ccccc1,–,24.3% (inactive)
CC(C)N(c1ccccc1)C(C)C,–,8.5% (inactive)
CN(C)C(=O)CNC(=O)Cc1ccccc1,–,3.99% [at 52.9 µM] (inactive)
CCC(C)(CCC(C)C)C(=O)O (stereo unspecified),–,16.2% (inactive)
CCOC(=O)[C@H](CCc1ccccc1)N[C@@H](C)C(=O)N1C(=O)N(C)C[C@H]1C(=O)O,–,0.582% [at 52.9 µM] (inactive)
O=C1CC(c2ccc(Cl)cc2)CC(=O)N1,–,10.6% [at 52.9 µM] (inactive)
C[C@H](CCC(=O)O)[C@H]1CC[C@H]2[C@@H]3C(=O)C[C@@H]4CC(=O)CC[C@]4(C)[C@H]3CC(=O)[C@]12C,–,-13.2% [at 52.9 µM] (inactive)
CC1=CCC(C(C)C)=CC1,–,-19.7% (inactive)
CC(=O)Nc1ccc(S(=O)(=O)Nc2ccc([N+](=O)[O-])cc2)cc1,–,-14.9% [at 52.9 µM] (inactive)
CC(=O)NCCCCCC(=O)O,–,6.9% [at 52.9 µM] (inactive)
COc1cc(N)ccc1C,11.1 µM (active),–
CC(S)C(=O)NCC(=O)O (stereo unspecified),–,0.064% [at 52.9 µM] (inactive)
Cc1ccc2ccc(Cl)cc2n1,–,17.4% [at 52.9 µM] (inactive)
CC(C)(C)NC(N)=O,–,7.64% (inactive)

Structure (SMILES),Potency,"activity change, negative = inhibition"
O=C(O)Cc1ccc(Cl)cc1Cl,–,0.745% (inactive)
O=C(O)c1ccc(Cl)cc1Cl,–,20.3% (inactive)
COP(=O)(OC)OC(c1ccc(Cl)cc1)P(=O)(OC)OC (stereo unspecified),–,-9.22% [at 52.9 µM] (inactive)
CCCOC(OCCC)OCCC,–,14.9% (inactive)
CC(CO)c1ccccc1 (stereo unspecified),–,4.76% (inactive)
CCCCNC1CC(C)(C)NC(C)(C)C1,–,-18.7% (inactive)
NS(=O)(=O)c1ccc(NC(=O)CCC(=O)O)cc1,–,1.62% [at 52.9 µM] (inactive)
CC/C=C\CC1=C(C)CCC1=O,–,-27% (inactive)
OCCC(F)(F)C(F)(F)C(F)(F)C(F)(F)C(F)(F)C(F)(F)C(F)(F)C(F)(F)F,–,34.9% (inactive)
CCCCCCOC(=O)CC,–,1.1% (inactive)
BrCc1cccc(Oc2ccccc2)c1,–,68.9% (inactive)
COc1cc(C(=S)N2CCOCC2)cc(OC)c1OC,–,-17.4% [at 52.9 µM] (inactive)
CN(C)c1ccc(C=O)cc1,–,8.03% (inactive)
COC(=O)c1ccccc1C(=O)c1ccc(OCCN2CCCCC2)cc1,–,120% [at 52.9 µM] (inactive)
CC(=O)c1sc(C)nc1C,–,7.54% (inactive)
COc1ccc(C2CNC(=O)C2)cc1OC1CCCC1 (stereo unspecified),–,-20.6% [at 52.9 µM] (inactive)
CCOc1cc(NC(C)=O)ccc1C(=O)OC,–,2.02% [at 52.9 µM] (inactive)
CCCCCCCCSCC,–,3.7% (inactive)
